These results are taken from PubChem BioAssay (NCATS).

Unmarked numbers belong to inactive results. Records with an inconclusive call do not appear. This is one part of the list. Active and inactive are the calls of the source. Unless noted, the call rests on the fitted dose curve; in most records, active means well fitted curve in the direction sought with a large enough effect; inconclusive means small, poorly fitted or top-dose-only effect, or another doubt; inactive means no such curve, though single readings can be large; an effect the other way counts as inactive or inconclusive. A value given as a limit tells only on which side of the number the result lay.

Test [1] addresses Lysosomal acid glucosylceramidase (Homo sapiens) (UniProt P04062). In words: Glucocerebrosidase-p2 (AID 348; in the data active means potency below about 10 µM; further: potency means the concentration at half of the fitted maximal effect). The settings on record: purified GBA, blue fluorogenic substrate, 40 min. The gist of the method:
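Compounds titrated from 0.6 nM upwards against 0.2 nM enzyme in pH 5.9 citric acid/KH2PO4, taurocholate, tween-20; blue fluorogenic substrate 80 uM, 40 min room temperature, stopped and read Ex 365/Em 440 for AC50.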

Test [2] is described as follows: AP1 Signaling Pathway (AID 357; active means well fitted curve in either direction with a large enough effect, not every such curve was filed as active; further: on the % scale 0 is the no-effect control and ±100 the full control effect). The note with it: ME-180 AP-1-bla reporter, EGF-induced, beta-lactamase ratio, 5 h; at 7.69 µM (top of the series) unless noted. The gist of the method: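 In this screen, ME-180 cells in Opti-MEM with 0.5% dialyzed FBS received EC50 EGF and compound titrations for 5 h. AP-1 reporter beta-lactamase was detected via CCF4 ratio, giving AC50 for positive and negative modulators.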

For test [3], the target named is Cytochrome P450 1A2 (Homo sapiens) (UniProt P05177). Briefly: p450-cyp1a2 (AID 410; calls by dose curve; further: potency means the concentration at half of the fitted maximal effect). The settings on record: recombinant CYP1A2, luciferin-ME demethylation, luminescence; series mostly up to 57 µM. In a few lines:
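Human CYP1A2 (20nM) demethylated Luciferin-ME at its Km (100uM) in 100mM KPO4. After 10 min compound preincubation, NADPH regeneration ran the reaction 60 min at room temperature. Luciferin was read by luminescence, normalized to 57 uM furafylline.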

A short description of test [4]: Stat Signaling Pathway (AID 446; active means well fitted curve in either direction with a large enough effect, not every such curve was filed as active;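 further: ME-180 cervical cancer cells given 40 pM IL-6 alongside compound; SIE-controlled beta-lactamase reporter measured as 460/530 nm FRET emission ratio; on the % scale 0 is the no-effect control and ±100 the full control effect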). The settings on record: ME-180 SIE beta-lactamase reporter, IL-6 stimulated, 5 h; series mostly up to 7.69 µM. The gist of the method: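 Reporter line: ME-180 cervical carcinoma, SIE-beta-lactamase. Treatment: compound with 40 pM IL-6, 5 hrs, 37 C, in low-serum OPTI-MEM with 10 mM HEPES pH 7.3. Detection: 460/530 nm fluorescence.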

For test [5], the target named is Glucocorticoid receptor (Homo sapiens) (UniProt P04150). In words: GR-GFP Redistribution (AID 450;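 active means compounds whose dose series gives a full or clear partial fitted curve of increased nuclear translocation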; further: potency means the concentration at half of the fitted maximal effect). The note with it: U2OS GR-GFP nuclear translocation, laser cytometry, 2 h.
Glucocorticoid receptor (Homo sapiens), sequence (P04150 whole entry, looked up): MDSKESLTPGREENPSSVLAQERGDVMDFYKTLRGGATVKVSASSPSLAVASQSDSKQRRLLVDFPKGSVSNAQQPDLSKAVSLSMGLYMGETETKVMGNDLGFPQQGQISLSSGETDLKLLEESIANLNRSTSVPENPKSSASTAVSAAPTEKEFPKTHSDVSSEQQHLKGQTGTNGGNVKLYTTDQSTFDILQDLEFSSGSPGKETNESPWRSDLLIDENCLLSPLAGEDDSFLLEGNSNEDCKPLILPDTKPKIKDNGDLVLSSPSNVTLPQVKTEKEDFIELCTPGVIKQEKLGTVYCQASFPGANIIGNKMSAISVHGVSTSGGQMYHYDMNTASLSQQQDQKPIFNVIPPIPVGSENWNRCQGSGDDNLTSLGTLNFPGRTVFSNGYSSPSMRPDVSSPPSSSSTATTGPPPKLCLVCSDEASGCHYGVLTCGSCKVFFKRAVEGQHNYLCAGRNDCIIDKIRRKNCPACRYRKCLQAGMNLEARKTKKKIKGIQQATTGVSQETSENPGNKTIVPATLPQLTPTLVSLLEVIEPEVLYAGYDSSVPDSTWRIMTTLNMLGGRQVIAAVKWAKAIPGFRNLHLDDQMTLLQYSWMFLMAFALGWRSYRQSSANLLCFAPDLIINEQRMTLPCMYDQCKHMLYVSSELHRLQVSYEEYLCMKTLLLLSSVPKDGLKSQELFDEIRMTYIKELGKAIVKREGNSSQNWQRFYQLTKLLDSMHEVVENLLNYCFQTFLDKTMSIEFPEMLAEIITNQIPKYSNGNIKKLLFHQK
Test [6] shares this target. Briefly: GR-EFC Redistribution (AID 451; calls by dose curve; further: potency means the concentration at half of the fitted maximal effect). The note with it: CHO-K1 GR-EFC translocation, beta-gal luminescence, 2 h. The gist of the method:
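Translocation of GR-ED fusion to nuclear EA restores b-gal, read by luminescence after 1 h room-temperature detection. Engineered CHO-K1 biosensor cells, 1,000/well, exposed 2 h at 37 C to titrations up to 46 uM final.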

Test [7] deals with Mitogen-activated protein kinase 10 (Mus musculus) (UniProt Q61831). Briefly: JNK3 AlphaScreen Assay (AID 530; active means well fitted curve in either direction with a large enough effect, not every such curve was filed as active;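 further: kinase came from lysate of stimulated human HepG2 cells; signal reports phosphorylation of biotinylated GST-cJun 1-79 at Ser73 with 10 µM ATP; on the % scale 0 is the no-effect control and ±100 the full control effect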). The note with it: JNK3 lysate, c-Jun phosphorylation; series mostly up to 57.1 µM. The gist of the method:
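Room-temperature AlphaScreen kinase assay; pre-activated HepG2 lysate as JNK3 source, biotin-GST-cJun(1-79) substrate, 10 uM ATP, compound 15 min preincubation.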
In general terms: In Alpha technology, singlet oxygen from a donor bead excites a nearby acceptor bead.

For test [8], the target named is 3',5'-cyclic-AMP phosphodiesterase 4B (Homo sapiens) (UniProt Q07343). Briefly: qHTS Assay for Inhibitors of PDE-IV (AID 607; active means well fitted activation curve with a large enough effect in the main read-out, with a control signal flat, not every such curve was filed as active; further: % of control where 0% means no effect). The settings on record: HEK293 ACTOne CNG channel cells, membrane potential fluorescence; series mostly up to 22.9 µM. In a few lines:
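Cell-based read-out of cAMP via a modified cyclic nucleotide-gated channel and membrane potential dye (535/590 nm) in HEK293 cells expressing PDE4 endogenously. Compounds tested up to 22.9 uM final; 100 uM RO 20-1724 reference.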
On the technique in general: In qHTS, concentration-response curves come from the screen itself.

The target in test [9] is Cytochrome P450 2D6 (Homo sapiens) (UniProt P10635). Briefly: qHTS Assay for Inhibitors and Substrates of Cytochrome P450 2D6 (AID 891). Further: potency means the concentration at half of the fitted maximal effect; nearly all actives have a fitted effect of over 60% in size. The settings on record: recombinant CYP2D6, luciferin-ME EGE luminescence; series mostly up to 57.1 µM. In a few lines:
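Human CYP2D6 (5 nM) with 30 uM Luciferin-ME EGE (at Km) in 100 mM KPO4, compound preincubated 10 min, then NADPH regeneration system for 60 min at room temperature. Luciferin read by luminescence; normalized to 1.43 uM quinidine.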

The target of test [10] is Cytochrome P450 2C19 (Homo sapiens) (UniProt P33261). In words: qHTS Assay for Inhibitors and Substrates of Cytochrome P450 2C19 (AID 899). Further: potency means the concentration at half of the fitted maximal effect; nearly all actives have a fitted effect of over 60% in size. The settings on record: recombinant CYP2C19, luciferin-H EGE luminescence; series mostly up to 57.1 µM. In a few lines:
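5nM enzyme + 10uM Luciferin-H EGE (=KM), 50mM KPO4; cpd pin-transferred, 10 min 37C; NADPH regen, 60 min 37C; stopped w/ luciferin detection reagent, 20 min; luminescence. Normalized to 57uM ketoconazole (AC100).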

Test [11] concerns the target Rap guanine nucleotide exchange factor 3 (Homo sapiens) (UniProt O95398). Briefly: Confirmatory qHTS for antagonist of cAMP-regulated guanine nucleotide exchange factor 3 (EPAC1) (AID 1645880). Further: nearly all actives have a fitted effect of over 55% in size. Further: potency means the concentration at half of the fitted maximal effect.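 On activity, negative = inhibition: plate controls were DMSO only for no effect and full effect of the ATA control for full effect.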 The settings on record: EPAC1 Rap1B-BODIPY-GDP exchange, fluorescence; activity, negative = inhibition: at 115 µM (top of the series). In a few lines: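 Nucleotide exchange uses 100 nM EPAC1, 250 nM RAP1B-BODIPY-GDP and 50 uM GDP, with compounds in a concentration-titration series. After 5 min at room temperature, fluorescence (480 nm ex/540 nm em) is read every 5 min for 30 min. Data are normalized to control ATA and DMSO.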

The target is the same in test [12]. Briefly: Confirmatory qHTS for agonist of cAMP-regulated guanine nucleotide exchange factor 3 (EPAC1) (AID 1645881).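 Further: EPAC1 catalysed release of BODIPY-GDP from Rap1B seen as fluorescence loss; 100% = effect of cAMP agonist control; nearly all actives have a fitted effect of over 75% in size.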 The settings on record: EPAC1 Rap1B BODIPY-GDP exchange fluorescence; series mostly up to 154 µM.
In test [13] the target is Rap guanine nucleotide exchange factor 4 (Homo sapiens) (UniProt Q8WZA2). Briefly: Confirmatory qHTS for agonist of cAMP-regulated guanine nucleotide exchange factor 4 (EPAC2) (AID 1645884).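 Further: nucleotide exchange releases bodipy-GDP from Rap1 and this lowers its fluorescence; on the % scale 0 is the no-effect control and ±100 the full control effect; nearly all actives have a fitted effect of over 65% in size.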 The settings on record: EPAC2 GEF activity, Rap1B-BODIPY-GDP fluorescence; series mostly up to 154 µM.
Rap guanine nucleotide exchange factor 4 (Homo sapiens), sequence (Q8WZA2 whole entry, looked up): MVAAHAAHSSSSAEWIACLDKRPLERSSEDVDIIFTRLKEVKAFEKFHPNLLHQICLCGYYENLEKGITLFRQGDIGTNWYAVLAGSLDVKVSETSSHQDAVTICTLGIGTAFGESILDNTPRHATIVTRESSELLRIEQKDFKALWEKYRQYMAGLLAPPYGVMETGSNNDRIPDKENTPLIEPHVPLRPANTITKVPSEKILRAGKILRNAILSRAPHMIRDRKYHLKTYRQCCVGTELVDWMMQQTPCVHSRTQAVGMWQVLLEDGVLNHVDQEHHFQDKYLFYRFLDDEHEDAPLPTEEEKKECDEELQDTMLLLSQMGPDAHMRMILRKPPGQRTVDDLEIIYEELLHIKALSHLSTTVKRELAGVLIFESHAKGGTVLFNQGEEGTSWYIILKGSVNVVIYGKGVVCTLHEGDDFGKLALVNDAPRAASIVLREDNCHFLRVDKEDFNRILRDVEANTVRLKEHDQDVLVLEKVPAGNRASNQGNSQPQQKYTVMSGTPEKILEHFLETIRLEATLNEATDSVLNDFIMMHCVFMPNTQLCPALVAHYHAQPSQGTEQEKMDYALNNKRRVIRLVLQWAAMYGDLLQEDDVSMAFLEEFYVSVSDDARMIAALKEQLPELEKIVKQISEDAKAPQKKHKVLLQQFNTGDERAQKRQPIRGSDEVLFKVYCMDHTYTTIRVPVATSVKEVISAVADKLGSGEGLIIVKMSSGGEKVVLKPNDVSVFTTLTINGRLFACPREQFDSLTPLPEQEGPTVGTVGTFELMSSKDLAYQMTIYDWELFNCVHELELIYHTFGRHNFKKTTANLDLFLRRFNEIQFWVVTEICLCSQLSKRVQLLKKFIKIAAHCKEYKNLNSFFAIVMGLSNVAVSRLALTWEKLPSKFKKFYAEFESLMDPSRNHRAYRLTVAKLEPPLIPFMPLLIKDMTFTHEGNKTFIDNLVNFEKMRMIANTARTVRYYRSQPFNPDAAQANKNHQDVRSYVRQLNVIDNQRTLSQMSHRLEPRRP
Test [14] has the same target. In words: Confirmatory qHTS for antagonist of cAMP-regulated guanine nucleotide exchange factor 4 (EPAC2) (AID 1645885). Further: nearly all actives have a fitted effect of over 25% in size. Further: potency means the concentration at half of the fitted maximal effect. The settings on record: EPAC2 Rap1B-BODIPY-GDP exchange fluorescence, biochemical; series mostly up to 12.7 µM.
The target of test [15] is Rap guanine nucleotide exchange factor 3 (Homo sapiens) (UniProt O95398). Briefly: Counterscreen qHTS for antagonist of cAMP-regulated guanine nucleotide exchange factor 3 (EPAC1) (AID 1645888).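 Further: fluorescence loss as bound BODIPY-GDP is released from Rap1B; % of control where 0% means no effect.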 The settings on record: Rap1B-BODIPY-GDP nucleotide exchange, fluorescence; series mostly up to 154 µM. The gist of the method:
(§1)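 Rap1B-BODIPY-GDP 250 nM + GDP 50 uM; cpds 7-pt, final 9.74 nM–152 uM (activator mode) or from 7.32 nM upwards (inhibitor mode); RT; FI 480/540 nm at 5 and 30 min, then ± cAMP, reread.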
For orientation: A counterscreen serves to expose hits that act by an unwanted route or on another target.

Test [16] addresses Tumor susceptibility gene 101 protein (Homo sapiens) (UniProt Q99816). Briefly: qHTS Assay for Iinhibitors of HIV-1 Budding by Blocking the Interaction of PTAP/TSG101: Hit Validation (AID 651600). Further: nearly all actives have a fitted effect of over 70% in size. Further: potency means the concentration at half of the fitted maximal effect. The note with it: PTAP peptide/TSG101 UEV interaction, biochemical assay; series mostly up to 57.5 µM. In a few lines: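 Displacement of a FITC-labeled PTAP-motif peptide (50 nM) from the Tsg101 binding domain (10 uM) was monitored by fluorescence polarization after a 20 min room-temperature incubation.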

For test [17], the target named is Rap guanine nucleotide exchange factor 3 (Homo sapiens) (UniProt O95398). In words: Counterscreen qHTS for agonist of cAMP-regulated guanine nucleotide exchange factor 3 (EPAC1) (AID 1645889). Further: % of control where 0% means no effect; nearly all actives have a fitted effect of over 40% in size. The settings on record: EPAC1 Rap1B-BODIPY-GDP exchange, fluorescence; series mostly up to 154 µM. The gist of the method:
as §1

Test [18] is described as follows: NFAT Signaling Pathway (AID 444; active means well fitted curve in either direction with a large enough effect, not every such curve was filed as active;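 further: carbachol stimulus at about its EC50 of 1 µM final; on the % scale 0 is the no-effect control and ±100 the full control effect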). The note with it: Jurkat NFAT-bla M1, carbachol, beta-lactamase ratio, 5 h; at 7.69 µM (top of the series) unless noted. In a few lines:
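Read-out: CCF4 FRET ratio (460 nm/530 nm) after 1 h RT dye loading, used for %activity and AC50 from titration series. Cells: Jurkat NFAT-β-lactamase/M1 line, treated with compound plus 1 uM carbachol for 5 h, 37 °C.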

The target of test [19] is DNA polymerase iota (Homo sapiens) (UniProt Q9UNA4). In words: qHTS for Inhibitors of Polymerase Iota: Confirmatory Assay for Cherry-picked Compounds (AID 720496). Further: potency means the concentration at half of the fitted maximal effect. The settings on record: Pol iota primer extension, TAMRA/BHQ fluorescence. In a few lines: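 Step 1: 10 nM Pol iota with compound, 15 min, room temperature. Step 2: 50 nM final quenched DNA substrate added. Step 3: fluorescence (ex 525, em 598 nm) read at 0 and after 10 min.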

The target in test [20] is DNA polymerase kappa (Homo sapiens) (UniProt Q9UBT6). In words: qHTS for Inhibitors of Polymerase Kappa: Confirmatory Assay for Cherry-picked Compounds (AID 720501). Further: potency means the concentration at half of the fitted maximal effect. The settings on record: purified Pol-kappa, fluorescent strand-displacement substrate. In a few lines:
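Strand-displacement fluorescence read-out: TAMRA reporter released from a BHQ-2-quenched template, measured at 525/598 nm over a 10 min kinetic window. Substrate was 50 nM final; enzyme was 10 nM Pol-kappa, preincubated 15 min at room temperature with compound.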

Test [21] in a line: qHTS for Inhibitors of the vitamin D receptor (VDR): Hit Validation using a Texas Red Assay (AID 602201). Further: on the % scale 0 is the no-effect control and ±100 the full control effect. The note with it: VDR coregulator binding, Texas Red fluorescence polarization, agonist-bound VDR ligand-binding domain; series mostly up to 57.1 µM. The gist of the method: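 After a 2-hour room-temperature incubation, polarization of Texas-Red emission was read (Ex 595 nm/Em 615 nm). Final mix contained 7 nM Texas Red, 1.5 uM VDR-LBD and LG19078.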

Rap guanine nucleotide exchange factor 3 (Homo sapiens), sequence (O95398 whole entry, looked up): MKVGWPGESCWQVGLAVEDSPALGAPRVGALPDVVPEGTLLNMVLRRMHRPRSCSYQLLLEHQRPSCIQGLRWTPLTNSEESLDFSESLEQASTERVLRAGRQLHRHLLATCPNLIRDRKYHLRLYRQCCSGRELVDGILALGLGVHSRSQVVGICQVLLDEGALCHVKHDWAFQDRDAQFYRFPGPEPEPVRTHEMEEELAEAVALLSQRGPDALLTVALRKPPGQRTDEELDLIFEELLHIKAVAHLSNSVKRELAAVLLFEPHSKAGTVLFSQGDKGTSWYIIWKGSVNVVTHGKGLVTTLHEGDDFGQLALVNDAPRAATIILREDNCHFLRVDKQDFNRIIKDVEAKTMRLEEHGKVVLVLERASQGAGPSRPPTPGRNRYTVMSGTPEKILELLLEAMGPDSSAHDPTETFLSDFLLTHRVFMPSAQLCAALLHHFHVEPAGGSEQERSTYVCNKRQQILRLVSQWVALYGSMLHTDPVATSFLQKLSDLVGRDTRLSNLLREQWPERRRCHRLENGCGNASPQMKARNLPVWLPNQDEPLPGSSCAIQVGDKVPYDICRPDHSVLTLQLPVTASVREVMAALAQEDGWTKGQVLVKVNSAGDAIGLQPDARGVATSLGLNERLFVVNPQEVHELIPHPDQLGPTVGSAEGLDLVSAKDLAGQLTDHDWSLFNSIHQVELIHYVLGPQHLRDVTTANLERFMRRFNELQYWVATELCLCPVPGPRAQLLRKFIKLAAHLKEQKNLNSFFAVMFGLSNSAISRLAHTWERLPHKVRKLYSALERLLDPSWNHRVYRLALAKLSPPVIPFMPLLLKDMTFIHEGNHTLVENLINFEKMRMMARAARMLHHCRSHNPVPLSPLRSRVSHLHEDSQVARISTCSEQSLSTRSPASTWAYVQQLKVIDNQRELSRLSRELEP
Tumor susceptibility gene 101 protein (Homo sapiens), sequence (Q99816 whole entry, looked up, the tested form may be a part): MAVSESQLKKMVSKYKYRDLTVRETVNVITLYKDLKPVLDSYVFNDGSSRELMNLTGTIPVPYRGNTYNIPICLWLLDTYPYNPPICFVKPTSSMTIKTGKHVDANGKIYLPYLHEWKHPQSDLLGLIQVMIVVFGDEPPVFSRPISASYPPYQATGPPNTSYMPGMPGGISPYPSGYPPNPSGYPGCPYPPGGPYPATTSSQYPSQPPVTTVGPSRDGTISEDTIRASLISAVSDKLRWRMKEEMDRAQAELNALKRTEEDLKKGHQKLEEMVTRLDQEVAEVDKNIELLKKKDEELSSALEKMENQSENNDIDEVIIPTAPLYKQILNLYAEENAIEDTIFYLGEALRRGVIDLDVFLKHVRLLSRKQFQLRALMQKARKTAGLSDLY
Cytochrome P450 1A2 (Homo sapiens), sequence (P05177 whole entry, looked up): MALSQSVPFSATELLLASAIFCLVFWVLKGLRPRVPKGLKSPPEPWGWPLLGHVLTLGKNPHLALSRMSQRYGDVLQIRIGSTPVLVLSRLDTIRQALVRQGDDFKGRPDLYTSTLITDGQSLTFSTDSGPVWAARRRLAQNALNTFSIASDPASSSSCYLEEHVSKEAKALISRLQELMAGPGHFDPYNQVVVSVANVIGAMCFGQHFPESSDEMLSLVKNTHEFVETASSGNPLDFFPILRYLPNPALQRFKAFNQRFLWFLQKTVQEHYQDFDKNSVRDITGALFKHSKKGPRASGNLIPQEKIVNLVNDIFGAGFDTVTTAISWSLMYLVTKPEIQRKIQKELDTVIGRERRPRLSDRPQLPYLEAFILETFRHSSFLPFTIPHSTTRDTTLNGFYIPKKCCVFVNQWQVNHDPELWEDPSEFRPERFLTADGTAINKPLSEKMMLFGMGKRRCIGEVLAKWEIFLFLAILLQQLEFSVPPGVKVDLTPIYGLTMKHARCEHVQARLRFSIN
Cytochrome P450 2D6 (Homo sapiens), sequence (P10635 whole entry, looked up): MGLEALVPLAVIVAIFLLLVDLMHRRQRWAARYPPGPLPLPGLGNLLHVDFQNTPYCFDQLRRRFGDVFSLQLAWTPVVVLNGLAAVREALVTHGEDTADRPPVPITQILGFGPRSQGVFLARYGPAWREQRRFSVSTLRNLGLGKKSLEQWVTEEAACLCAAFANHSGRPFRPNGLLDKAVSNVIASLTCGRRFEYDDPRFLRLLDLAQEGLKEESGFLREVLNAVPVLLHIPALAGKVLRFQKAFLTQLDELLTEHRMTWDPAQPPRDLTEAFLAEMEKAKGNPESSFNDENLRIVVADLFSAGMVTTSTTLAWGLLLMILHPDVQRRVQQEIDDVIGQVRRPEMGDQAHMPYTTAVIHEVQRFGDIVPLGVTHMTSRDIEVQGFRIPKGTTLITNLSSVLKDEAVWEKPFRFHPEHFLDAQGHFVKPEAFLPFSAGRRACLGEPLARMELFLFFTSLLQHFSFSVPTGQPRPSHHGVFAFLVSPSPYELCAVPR
DNA polymerase kappa (Homo sapiens), sequence (Q9UBT6 whole entry, looked up): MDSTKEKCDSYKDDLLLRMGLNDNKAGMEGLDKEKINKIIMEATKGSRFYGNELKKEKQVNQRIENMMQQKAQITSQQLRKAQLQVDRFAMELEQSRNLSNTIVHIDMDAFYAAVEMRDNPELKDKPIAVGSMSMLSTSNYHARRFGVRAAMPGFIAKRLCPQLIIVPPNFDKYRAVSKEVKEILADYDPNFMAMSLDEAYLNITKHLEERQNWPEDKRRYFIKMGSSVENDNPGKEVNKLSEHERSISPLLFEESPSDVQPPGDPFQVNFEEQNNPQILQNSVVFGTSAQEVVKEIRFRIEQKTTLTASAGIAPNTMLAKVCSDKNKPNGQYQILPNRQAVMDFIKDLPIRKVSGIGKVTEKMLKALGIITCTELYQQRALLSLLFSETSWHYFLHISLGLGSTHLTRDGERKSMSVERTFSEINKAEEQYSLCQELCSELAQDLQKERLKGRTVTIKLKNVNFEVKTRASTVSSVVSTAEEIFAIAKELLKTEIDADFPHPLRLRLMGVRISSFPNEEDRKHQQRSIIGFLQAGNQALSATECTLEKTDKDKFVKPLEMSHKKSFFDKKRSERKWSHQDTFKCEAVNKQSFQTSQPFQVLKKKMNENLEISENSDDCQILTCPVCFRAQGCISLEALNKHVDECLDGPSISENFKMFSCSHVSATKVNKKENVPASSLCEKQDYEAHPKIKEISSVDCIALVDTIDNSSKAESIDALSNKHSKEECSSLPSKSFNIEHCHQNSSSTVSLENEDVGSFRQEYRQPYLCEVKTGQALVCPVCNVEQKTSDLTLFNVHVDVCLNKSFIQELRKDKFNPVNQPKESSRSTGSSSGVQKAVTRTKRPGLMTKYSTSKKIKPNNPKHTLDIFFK

Regarding `CC(C)=CCC1=C(OCC(=O)O)C(=O)c2ccccc2C1=O`, the Potency in [1] was > 11.4 µM; in test [3] it was 0.501 µM (active); in test [5], > 46 µM; in [6], > 9.22 µM; in test [9], 3.16 µM (active); in test [10], 1.26 µM (active). The Potency in test [11] is 84.9 µM (active). The activity change, negative = inhibition in test [2] is 18.8%; in test [7], 15.2% [at 11.4 µM]. In test [4], the compound was classed as inactive. Besides, the Potency result in test [8], in [12], in [13], in [14] and in test [15] was “inactive” throughout.

`Cc1cc(=O)oc2ccc(OC(=O)CN3C(=O)c4cccc([N+](=O)[O-])c4C3=O)cc12`: the Potency result in test [16], in test [11], in test [12], in test [13], in test [14] and in [15] was “inactive” in each case. Also, the Potency result in test [17] was “inactive”.

Take `Cn1c(=O)c(N)c2c3c(c(Br)ccc31)C(=O)c1ccccc1-2`: the Potency in [16] was 1.63 µM (active); in test [11] it was 26.9 µM (active); in test [14], 26.9 µM (active). Moreover, the Potency entry in test [12], in [13], in test [15] and in test [17] was “inactive” in each case.

On to `CC1=C(C#N)C(=O)OC(C)(C)C1`, for which the activity change, negative = inhibition in test [2] was 8.14% [at 17.2 µM]; in test [18], -4.86% [at 17.2 µM]. In [4], the compound was classed as inactive. The figures for the Potency in test [5] and in test [14] were > 20.6 µM and 0.601 µM (active), respectively. Besides, the Potency result in test [11], in [12], in test [13] and in [15] was “inactive” each time.

With `CCOC(=O)c1cc2n(c1/N=C/N(C)C)-c1ccccc1C2=O`, the Potency in test [16] is 5.8 µM (active). Further, the Potency result in [11], in test [12] and in [14] was “inactive” in each case. Also, the activation in test [13] is 6.24% [at 17.1 µM, percent relative to cAMP agonist control]. In addition, the activity change, negative = inhibition in test [15] was 1.53% [at 30.8 µM].

For the compound `COc1ccc(Br)cc1/C=N/Nc1ccc(S(=O)(=O)Nc2ccccc2C(=O)O)cc1[N+](=O)[O-]`, the Potency was 37.7 µM (active) in test [19], 42.3 µM (active) in test [20] and 25.1 µM (active) in test [11]. Moreover, the Potency entry in test [12] and in test [14] was “inactive” each time. Moreover, the activation in [13] was 0.546% [at 17.1 µM, percent relative to cAMP agonist control]; in test [17] it was 19% [at 30.8 µM]. In addition, the activity change, negative = inhibition in [15] is -3.11% [at 30.8 µM].

In the case of `CCOC(=O)COc1ccc(Br)cc1/C=C/c1[nH]c(=O)[nH]c(=O)c1[N+](=O)[O-]`, the Potency result in test [21], in test [12], in [13], in [14] and in [15] was “inactive” each time. In [11], the Potency is 7.57 µM (active).
